The nature of assay [1]: A CellTox Green Cytotoxicity Assay to monitor cytotoxicity in HEK293 cells - 32 hour (AID 1224881). Also: nearly all actives have a fitted effect of over 40% in size. Also: potency is read from the fitted curve at half-maximal effect. An outline of the steps: (§1)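 Nonlytic real-time cytotoxicity: HEK293 + CellTox Green reagent plated, 5 h preincubation, pintool compound addition (23 nL in DMSO), 37 C for 40 h, fluorescence measured at successive time points.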
Assay [2] in a line: A CellTox Green Cytotoxicity Assay to monitor cytotoxicity in HepG2 cells - 0 hour (AID 1224882). Also: nearly all actives have a fitted effect of over 35% in size. In short, it runs like this: (§2)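 Read-out is fluorescence of a cyanine dye excluded from live cells that stains DNA of dead HepG2 cells, with signal proportional to cytotoxicity. Plates were read at 0, 8, 16, 24, 32 and 40 h after compound addition.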
A short description of assay [3]: A CellTox Green Cytotoxicity Assay to monitor cytotoxicity in HepG2 cells - 32 hour (AID 1224883). Also: nearly all actives have a fitted effect of over 50% in size. Also: potency is read from the fitted curve at half-maximal effect. In short, it runs like this:
as §2

Assay [4] in a line: A CellTox Green Cytotoxicity Assay to monitor cytotoxicity in HEK293 cells - 8 hour (AID 1224884). Also: nearly all actives have a fitted effect of over 35% in size. Also: potency is read from the fitted curve at half-maximal effect. An outline of the steps:
as §1

Assay [5] in a line: qHTS RealTime-Glo MT Cell Viability Assay in HepG2 cells - 16 hour (AID 1224885). Also: nearly all actives have a fitted effect of over 50% in size. Also: potency is read from the fitted curve at half-maximal effect. In short, it runs like this:
(§3)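 Real-time, nonlytic viability: 600 HepG2 cells/well mixed with NanoLuc enzyme plus prosubstrate; 5 h settle, compound (DMSO) added by pintool; luminescence monitored over 40 h at 37 C.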
In general terms: Quantitative high-throughput screening tests each substance at several concentrations.

A short description of assay [6]: qHTS RealTime-Glo MT Cell Viability Assay in HEK293 cells - 24 hour (AID 1224886). Also: nearly all actives have a fitted effect of over 50% in size. Also: potency is read from the fitted curve at half-maximal effect. In short, it runs like this: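 Cells + reagent dispensed (600 cells/well, HEK293) → 5 h at 37 C/5% CO2 → 23 nL compound in DMSO pinned → 40 h at 37 C → luminescence read at 0, 8, 16, 24, 32, 40 h.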
The nature of assay [7]: qHTS RealTime-Glo MT Cell Viability Assay in HEK293 cells - 8 hour (AID 1224887). Also: nearly all actives have a fitted effect of over 50% in size. Also: potency is read from the fitted curve at half-maximal effect. An outline of the steps: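 Cells were seeded together with NanoLuc luciferase and a prosubstrate that viable cells reduce to a luciferase substrate. After a 5 h incubation at 37 C/5% CO2, compounds were added and luminescence was measured repeatedly during 40 h of treatment.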
Assay [8] in a line: A CellTox Green Cytotoxicity Assay to monitor cytotoxicity in HEK293 cells - 16 hour (AID 1224888). Also: nearly all actives have a fitted effect of over 35% in size. Also: potency is read from the fitted curve at half-maximal effect. An outline of the steps: as §1
Assay [9] can be described thus: qHTS RealTime-Glo MT Cell Viability Assay in HepG2 cells - 0 hour (AID 1224889). Also: nearly all actives have a fitted effect of over 50% in size. In short, it runs like this:
as §3

Assay [10] can be described thus: A CellTox Green Cytotoxicity Assay to monitor cytotoxicity in HepG2 cells - 8 hour (AID 1224890). Also: nearly all actives have a fitted effect of over 45% in size. Also: potency is read from the fitted curve at half-maximal effect. In short, it runs like this:
as §2

Assay [11] can be described thus: qHTS assay to identify small molecule antagonists of the estrogen receptor alpha (ER-alpha) signaling pathway using the BG1 cell line in the presence of 0.1 nM 17-beta-estradiol - cell viability counter screen (AID 1259241). Also: nearly all actives have a fitted effect of over 40% in size. Also: potency is read from the fitted curve at half-maximal effect. In short, it runs like this: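 Following 5 days in phenol red-free medium with charcoal-stripped serum, VM7Luc4E2 cells received test compounds alongside 0.1 nM 17beta-estradiol (final) at 37C for 22 hr. Live cells were then quantified via protease-substrate fluorescence.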

Assay [12] can be described thus: qHTS assay to identify small molecule antagonists of the androgen receptor (AR) signaling pathway using the MDA cell line in the presence of 0.5 nM R1881 - cell viability counter screen (AID 1259242). Also: nearly all actives have a fitted effect of over 45% in size. Also: potency is read from the fitted curve at half-maximal effect. An outline of the steps:
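Counter screen for cytotoxicity run in the same wells as the AR antagonist reporter screen: MDA-kb2 cells were treated 16 hr with test compounds and 0.5 nM R1881, then live-cell protease activity was measured by fluorescence.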

Assay [13] has as its target Estrogen receptor (Homo sapiens) (UniProt P03372). Nature of the assay: qHTS assay to identify small molecule antagonists of the estrogen receptor alpha (ER-alpha) signaling pathway using the BG1 cell line in the presence of 0.1 nM 17-beta-estradiol (AID 1259244). Also: nearly all actives have a fitted effect of over 50% in size. Also: potency is read from the fitted curve at half-maximal effect. An outline of the steps:
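Cells: VM7Luc4E2, endogenous ER-alpha, 4x ERE-luc stable. Pre-culture 5 d, phenol red-free, charcoal-stripped FBS. Plated 24 h, compound + E2 0.1 nM final, 22 h 37C/5% CO2. Readout ONE-Glo luminescence.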

Assay [14] can be described thus: qHTS assay to identify small molecule HDAC inhibitors (AID 1259364). Also: top concentration of the series differs between compounds; nearly all actives have a fitted effect of over 45% in size. An outline of the steps: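 Luminescence from a cell-permeant luminogenic class I/II HDAC substrate reports endogenous deacetylase activity in intact HCT-116 cells treated with compounds for 2 h.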
Assay [15] can be described thus: qHTS assay to identify small molecule agonists of the sonic hedgehog signaling (Shh) pathway - cell viability counter screen (AID 1259366). Also: nearly all actives have a fitted effect of over 50% in size. Also: potency is read from the fitted curve at half-maximal effect. In short, it runs like this:
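Compounds in DMSO were pin-transferred onto 3T3 Gli1-Luc cells that had settled 4hr; plates then stood 24hr at 37C and 5% CO2. One hour before the end, CellTiter-Fluor was added and fluorescence recorded.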

Assay [16] in a line: qHTS assay to identify small molecule antagonists of the sonic hedgehog signaling (Shh) pathway - cell viability counter screen (AID 1259367). Also: nearly all actives have a fitted effect of over 55% in size. Also: potency is read from the fitted curve at half-maximal effect. An outline of the steps: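 Seed 3T3 Gli1-Luc cells at 2,000 per well; incubate 4 hr; add compound in DMSO, then conditioned medium; incubate at 37C with 5% CO2; add CellTiter-Fluor after 23 hr; read fluorescence 1 hr later.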
Assay [17] can be described thus: qHTS assay to identify small molecule agonists of the sonic hedgehog signaling (Shh) pathway (AID 1259368; calls by dose curve;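 also: NIH/3T3-derived 3T3Gli1-Luc cells carrying a stable Gli1-driven firefly luciferase reporter; series mostly up to about 92 µM; nearly all actives have a fitted effect of over 15% in size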). In short, it runs like this: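 3T3Gli1-Luc (NIH/3T3 clone, stable Gli1-Luc); 4 hr pre-incubation, then cpd in DMSO 24 hr, 37 C/5% CO2; luciferase reagent 30 min RT; luminescence.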
The nature of assay [18]: qHTS assay to identify small molecule HDAC inhibitors - cell viability counter screen (AID 1259365). In short, it runs like this: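 HCT-116 wild-type, overnight attachment; 2hr drug exposure, 37C; CellTiter-Glo luminescent ATP readout after 30min RT.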
The target in assay [19] is Androgen receptor (Homo sapiens) (UniProt P10275). The experiment in a line: qHTS assay to identify small molecule antagonists of the androgen receptor (AR) signaling pathway using the MDA cell line in the presence of 0.5 nM R1881 (AID 1259243). In short, it runs like this: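 Luciferase luminescence is the read-out: compounds are tested for suppressing 0.5 nM R1881-driven MMTV reporter activity in MDA-kb2 cells after 16 hr at 37C.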

Records with an inconclusive call do not appear. Activity calls are given as the source filed them. Unless noted, calls follow the shape of the dose curve; as a rule, active = well fitted curve in the direction sought with a large enough effect in the repeat runs; inconclusive = weak or mixed curves; inactive = no such curve, though single readings can be large; an effect the other way counts as inactive or inconclusive.

Sequence of Estrogen receptor (Homo sapiens) (P03372 whole entry, looked up): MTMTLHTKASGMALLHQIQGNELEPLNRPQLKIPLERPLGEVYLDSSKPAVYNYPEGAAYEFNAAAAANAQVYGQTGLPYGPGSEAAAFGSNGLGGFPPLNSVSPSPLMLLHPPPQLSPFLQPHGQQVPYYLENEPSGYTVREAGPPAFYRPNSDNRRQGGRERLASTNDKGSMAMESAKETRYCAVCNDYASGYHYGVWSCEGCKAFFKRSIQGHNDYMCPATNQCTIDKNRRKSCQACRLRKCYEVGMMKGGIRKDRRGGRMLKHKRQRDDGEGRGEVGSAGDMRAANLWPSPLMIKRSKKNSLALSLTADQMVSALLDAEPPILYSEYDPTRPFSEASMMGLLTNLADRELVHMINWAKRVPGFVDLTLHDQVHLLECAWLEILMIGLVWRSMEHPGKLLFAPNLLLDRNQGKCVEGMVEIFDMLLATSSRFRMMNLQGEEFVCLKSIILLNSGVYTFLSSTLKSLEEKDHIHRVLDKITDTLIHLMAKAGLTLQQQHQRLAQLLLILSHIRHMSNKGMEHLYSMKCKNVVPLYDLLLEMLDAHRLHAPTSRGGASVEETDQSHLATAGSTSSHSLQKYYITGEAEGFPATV
Sequence of Androgen receptor (Homo sapiens) (P10275 whole entry, looked up): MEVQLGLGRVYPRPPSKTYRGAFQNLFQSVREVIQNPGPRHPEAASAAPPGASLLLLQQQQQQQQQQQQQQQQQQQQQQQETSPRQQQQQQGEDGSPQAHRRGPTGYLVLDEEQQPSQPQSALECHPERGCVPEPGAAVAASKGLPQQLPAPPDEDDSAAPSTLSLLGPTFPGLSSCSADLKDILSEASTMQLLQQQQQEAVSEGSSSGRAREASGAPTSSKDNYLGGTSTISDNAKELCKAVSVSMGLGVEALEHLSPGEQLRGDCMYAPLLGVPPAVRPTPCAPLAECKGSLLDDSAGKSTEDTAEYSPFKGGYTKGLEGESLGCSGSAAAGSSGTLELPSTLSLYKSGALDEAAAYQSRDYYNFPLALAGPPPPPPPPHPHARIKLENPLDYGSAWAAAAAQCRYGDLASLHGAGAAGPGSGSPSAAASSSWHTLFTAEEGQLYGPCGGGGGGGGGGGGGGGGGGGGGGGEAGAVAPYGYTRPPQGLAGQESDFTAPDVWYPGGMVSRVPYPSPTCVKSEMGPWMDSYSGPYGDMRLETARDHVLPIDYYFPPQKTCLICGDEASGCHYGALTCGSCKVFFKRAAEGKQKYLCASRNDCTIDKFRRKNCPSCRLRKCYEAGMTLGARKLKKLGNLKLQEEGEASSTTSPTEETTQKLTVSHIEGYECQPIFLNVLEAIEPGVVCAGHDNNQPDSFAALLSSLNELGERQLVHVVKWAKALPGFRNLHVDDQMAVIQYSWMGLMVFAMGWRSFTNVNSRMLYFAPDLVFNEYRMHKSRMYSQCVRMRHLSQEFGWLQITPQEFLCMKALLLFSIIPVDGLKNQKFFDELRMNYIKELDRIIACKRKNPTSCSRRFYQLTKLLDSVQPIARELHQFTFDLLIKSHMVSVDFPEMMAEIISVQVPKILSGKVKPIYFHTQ

`C=C(C)C(=O)[O][Sn]([CH2]CCC)([CH2]CCC)[CH2]CCC`: the Potency was 490 nM (active) in assay [1]; 616 nM (active) in [3]; 11000 nM (active) in [4]; 436 nM (active) in assay [5]; 309 nM (active) in assay [6]; 776 nM (active) in [7]. For the same compound, the Potency in [8] was 8710 nM (active); in assay [10], 871 nM (active); in [11] it was 770 nM (active); in [12], 545 nM (active); in [13], 486 nM (active); in assay [15] it was 172 nM (active). Besides, in assay [16], the Potency is 486 nM (active). The Potency result in [2], in assay [9], in [14] and in assay [17] was “inactive” each time.
Turning to `O=[N+]([O-])c1ccc(CCl)cc1`, the Potency entry in [1], in assay [2], in assay [3], in assay [4], in assay [5] and in assay [6] was “inactive” each time. The Potency entry in [7], in assay [8], in assay [9], in [10], in assay [11] and in assay [12] was “inactive” each time. Also, the Potency entry in assay [13], in assay [18], in [15], in assay [16] and in assay [17] was “inactive” each time.
As for `CCOP(=S)(OCC)Oc1cc(C)nc(N(CC)CC)n1`, the Potency result in assay [1], in assay [2], in assay [3], in assay [4], in [5] and in assay [6] was “inactive” in each case. The Potency entry in assay [7], in assay [8], in assay [9], in [10], in assay [11] and in [12] was “inactive” throughout. Besides, the Potency entry in [14], in [18], in [15], in assay [16] and in assay [17] was “inactive” throughout. For the same compound, the Potency in assay [19] was 34400 nM (active).
For `O=c1c2ccccc2c(=O)c2c1cc(Cl)c1[nH]c3c([nH]c12)c(Cl)cc1c(=O)c2ccccc2c(=O)c13`, the Potency result in assay [1], in [2], in assay [3], in assay [4], in assay [5] and in assay [6] was “inactive” throughout. For the same compound, the Potency result in assay [7], in assay [8], in assay [9], in assay [10], in [11] and in assay [12] was “inactive” throughout. Also, the Potency entry in assay [13], in assay [18], in assay [15], in assay [16] and in assay [17] was “inactive” throughout.
Take `O=[N+]([O-])c1ccccc1-c1ccccc1`: the Potency entry in assay [1], in [2], in assay [3], in [4], in assay [5] and in assay [6] was “inactive” in each case. The Potency result in assay [7], in [8], in assay [9], in assay [10], in assay [11] and in [12] was “inactive” each time. Moreover, the Potency result in assay [13], in assay [14], in [18], in assay [16] and in assay [17] was “inactive” throughout.
Take `CSC(C)(C)/C=N/O`: the Potency entry in assay [1], in assay [2], in assay [3], in assay [4], in [5] and in assay [6] was “inactive” in each case. The Potency result in [7], in [8], in assay [9], in assay [10], in assay [11] and in assay [12] was “inactive” each time. In addition, the Potency result in assay [13], in assay [14], in [18], in assay [16] and in assay [17] was “inactive” throughout.
`O=C(Cl)c1ccccc1F`: the Potency result in assay [1], in assay [2], in assay [3], in assay [4], in [5] and in [6] was “inactive” throughout. Besides, the Potency result in [7], in [8], in assay [9], in assay [10], in [11] and in [12] was “inactive” in each case. Besides, the Potency entry in assay [13], in assay [14], in [18], in [15], in assay [16] and in [17] was “inactive” each time.

The values are drawn from PubChem BioAssay (Tox21).
